FBW7 activator: human FBW7 E3 ligase activation, primary screen | AID 1259310 | normalized activity (activation), % at 26.1 µM | actives 0.13% (n = 650,000) | AlphaScreen FBW7–phospho-cyclin E peptide binding, activator screen; in the data active means normalized activity above about 1.9%;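 further: purified mutant Fbw7 with reduced substrate affinity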
MITF primary: human MITF inhibition, primary screen | AlphaScreen MITF homodimerization, bead proximity signal | inhibition, % at 2.6 µM | actives 0.91% (n = 650,000) | AID 1259374; in the data active means inhibition above about 50%;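 further: 0% = vehicle wells with protein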
TEAD-YAP inh: TEAD-YAP interaction inhibition. HEK-TIYL cells, TEAD-Gal4/YAP UAS-luciferase luminescence. inhibition, % at 9.12 µM. actives 1.4% (n = 640,000). AID 1259422; in the data active means inhibition above about 32%;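 further: 0% = median of test compound wells and 100% = reference inhibitor wells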
GPR151 activ: activates the human receptor GPR151 | PathHunter beta-arrestin GPR151 cells, luminescence | activation, % at 11.2 µM | actives 1% (n = 650,000); in the data active means activation above about 4.9%;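 further: 0% = median of compound wells and 100% = cells with positive control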
Target sequence (Q8TDV0 whole entry, looked up): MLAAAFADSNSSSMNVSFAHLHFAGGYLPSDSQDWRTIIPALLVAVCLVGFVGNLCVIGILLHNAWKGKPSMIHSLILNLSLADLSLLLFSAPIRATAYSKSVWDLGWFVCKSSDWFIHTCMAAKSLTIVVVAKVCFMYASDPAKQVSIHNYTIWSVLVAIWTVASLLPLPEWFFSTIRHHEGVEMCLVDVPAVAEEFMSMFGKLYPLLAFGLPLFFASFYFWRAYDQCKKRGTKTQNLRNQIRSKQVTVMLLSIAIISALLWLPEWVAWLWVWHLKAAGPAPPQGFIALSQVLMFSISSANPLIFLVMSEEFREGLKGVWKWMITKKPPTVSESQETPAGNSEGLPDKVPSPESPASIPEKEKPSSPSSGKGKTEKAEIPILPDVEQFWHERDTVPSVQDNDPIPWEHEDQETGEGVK
* = called active by the depositor. This is a sample that favours compounds with a hit; in the whole collection about 3.5% have one here.

SMILES	FBW7 activator	MITF primary	TEAD-YAP inh	GPR151 activ
CCN(Cc1ccccc1)S(=O)(=O)c1ccc(S(=O)(=O)NCC2CC2)cc1	-0.1	1.8	-2.2	-1.4
COc1ccc(N=Cc2c(O)n(-c3cccc(OC)c3)c(=O)[nH]c2=O)cc1	0.1	75.9*	-8.5	-1.1
COc1cc(Nc2nc(-c3ccc(N4CCOCC4)nc3)ncc2C)cc(OC)c1OC	-0.2	5.0	29.9	-1.0
Clc1ccc(N2CCN(Cc3ccoc3)CC2)cc1	-0.3	38.7	-4.8	0.0
CCN(CC)c1ccc(/C=C2/NC(=S)NC2=O)cc1	0.0	6.5	-12.4	-1.0
O=C(Cc1ccccc1)Nn1c(SCc2ccncc2)nc2ccccc2c1=O	-0.1	-9.7	2.2	0.8
CN(C)c1ccc(-c2cnc3ccc(NCc4ccccn4)nn23)cc1	0.0	-1.8	9.4	1.0
CCN(CC)c1ccc(/C=C(/C#N)C(=O)Nc2ccc(O)cc2)cc1	-0.1	17.3	39.9*	-0.3
C[C@H]1C(=O)N(C)CCN1C(=O)c1cc(COc2cccc3cnccc23)on1	0.0	-9.9	36.4*	1.8
COc1cc(CNCCO)cc(Br)c1OCc1ccccc1	1.3	16.2	0.0	-1.2
CC1CCCC(NC(=O)c2ccc(CNS(=O)(=O)c3ccc(Cl)cc3)cc2)C1C (stereo not given)	-0.1	-1.1	4.7	-1.1
Nn1c(-c2ccccc2)nc2c(c1=O)C1(CCCCC1)Cc1ccccc1-2	0.2	6.2	-3.2	-1.6
CCOc1ccc(NC(=O)CC2C(=O)N(c3ccc(OC)cc3)C(=S)N2CCCN2CCCCC2)cc1 (stereo not given)	0.0	4.2	-0.1	-0.6
CN(C1CCCCC1)S(=O)(=O)c1cccc(C(=O)NNC(=O)c2cccs2)c1	0.0	0.2	-4.1	-0.6
COc1ccc2sc(Nc3nnc(C4COc5ccccc5O4)o3)nc2c1 (stereo not given)	0.5	5.1	-4.8	-0.8
COc1ccccc1NC1=C/C(=N/S(=O)(=O)c2cccs2)c2ccccc2C1=O	-0.6	53.7*	-11.8	-0.3
CCC(=O)c1cn(CC(=O)N2C(C)CCCC2C)c2ccccc12 (stereo not given)	-0.1	7.6	13.1	0.4
O=C(Nc1ccc2scnc2c1)c1ccc2ccccc2c1	-0.1	6.5	66.0*	-4.8
CCOc1ccc(/C=N/Nc2snc(SC)c2C#N)cc1	0.0	7.8	-9.2	0.9
CC(=O)C1=C(c2ccc(C3CCCCC3)cc2)N(C(C)=O)n2cnnc2S1	0.1	-4.5	73.5*	1.7
CCOc1cc(/C=N/NC(=O)c2cc(C)[nH]n2)ccc1O	0.0	6.4	-8.2	-0.9
CCCC12CN3CC(C)(CN(C1)C3c1cccc(C)c1)C2=O (stereo not given)	0.3	13.7	-1.5	-0.2
Cc1ccc(-c2csc(/C(C#N)=C\Nc3ccc(S(N)(=O)=O)cc3)n2)cc1	2.7*	5.5	8.8	2.4
CN(C)CCNc1ccnc2c(-c3ccccc3F)cnn12	0.3	-3.3	62.6*	-2.2
NC(=O)C1CCN(C2=NS(=O)(=O)c3ccccc32)CC1	0.0	-1.4	6.5	-1.5
SMILES	FBW7 activator	MITF primary	TEAD-YAP inh	GPR151 activ
COc1ccc(CN2CCN(Cc3cccn3C)CC2)c(OC)c1OC	-0.2	46.5	0.6	0.0
COc1cccc(-n2c(SCC(=O)Nc3nccs3)nnc2-c2cccnc2)c1	0.0	3.6	-3.1	-0.6
O=C(N/N=C/c1cc(Br)ccc1O)c1cccs1	0.0	31.0	39.7*	-0.3
CC1=NOC(=O)/C1=C/c1ccccc1O	0.0	54.9*	-4.9	0.2
Nc1cccc(-c2nc(NCCN3CCOCC3)c3ncn(-c4ccccc4)c3n2)c1	-0.1	-2.8	57.9*	-2.7
Clc1ccc(OCc2nc(-c3cccnc3)no2)c(Br)c1	0.0	14.7	-30.0	-1.7
CCOc1cc(C=C2C(=O)NC(=O)NC2=O)cc(Br)c1O	-0.3	7.5	1.3	-0.3
Nc1cccc(-c2nc(NCCc3ccc(O)cc3)c3ncn(-c4ccccc4)c3n2)c1	-0.1	-0.3	37.7*	-1.0
CCCOc1ccc(/C(O)=C2\C(=O)C(=O)N(CCCN(C)C)C2c2ccc(OC)c(OC)c2)c(C)c1 (stereo not given)	0.3	15.4	32.8*	-1.8
COc1ccc(CNS(=O)(=O)c2ccc(F)c(C(=O)Nc3ccc(Cl)c(Cl)c3)c2)cc1	0.1	1.5	9.7	0.0
COc1cccc(NC(=O)c2sc(NC(=O)/C=C/c3ccccc3)nc2C)c1	0.0	-8.0	55.4*	-0.7
CCOc1cc(C2C3=C(CCCC3=O)N(CC)C3=C2C(=O)CCC3)cc(Br)c1O	0.6	-1.2	10.0	-0.3
Cc1ccc(N2CCN(C(=O)CC(C)(C)CC3=NS(=O)(=O)c4ccccc4N3)CC2)c(C)c1	0.0	6.6	47.1*	-0.3
Fc1ccc(-c2cnc3ccc(NCc4ccccn4)nn23)cc1	-0.7	-6.2	51.5*	-0.4
Nc1ccc(-c2nc3cccnc3s2)cc1	0.0	-8.9	33.6*	-8.0
Clc1ccc(-c2cn3ccccc3n2)cc1	0.0	-3.4	-10.6	-7.9
CC(C)COc1ccc(C(=O)NCCCCCC(=O)O)cc1	0.0	-9.1	46.6*	0.6
CCOc1ccc(C2Oc3c(Cl)cc(Cl)cc3C=C2[N+](=O)[O-])cc1OCC (stereo not given)	0.1	24.1	64.4*	0.0
CCn1c(CC(C)(C)C)nc2ccccc21	0.9	11.4	-15.1	2.5
COc1ccc(-c2csc(NC(=O)c3cc(C)nn3C)n2)cc1	0.0	-0.3	63.2*	0.4
O=C(NNc1ccc(C(F)(F)F)cc1[N+](=O)[O-])c1ccccc1	0.3	16.3	9.4	-0.9
COCc1ccc(-c2ccc(OC3CCN(c4ncccn4)CC3)cc2)cc1	0.1	5.7	-7.2	0.3
COc1ccc(C(=O)NC(c2ccccc2OC)c2cc(Cl)c3cccnc3c2O)cc1 (stereo not given)	-0.2	5.4	16.5	0.1
COc1ccc(-c2ncc(C(N)=O)s2)cc1	0.0	-5.7	49.1*	-7.1
c1cnc(Nc2nc3ncnc(Nc4ccc(N5CCOCC5)cc4)c3[nH]2)nc1	-0.3	16.9	53.4*	-1.6
SMILES	FBW7 activator	MITF primary	TEAD-YAP inh	GPR151 activ
CC1C(=O)C(=O)/C(=C\c2ccccc2)C1=O (stereo not given)	-0.2	81.9*	-0.4	0.5
CCN(CC)C(=O)Cn1cnc2sc(C(=O)Nc3ccccc3Cl)c(C)c2c1=O	0.0	-16.3	-1.6	1.1
Cc1c(C(=O)Nc2cccc(C(F)(F)F)c2)sc2ncnc(N3CCCCC3)c12	-0.1	-5.6	5.3	2.1
Fc1ccc(-c2cc(NC3CC3)nc(-c3ccccn3)n2)cc1	-0.7	-2.8	90.0*	-2.6
Cc1ccc2c(c1)CC(c1nc3ccc(-c4cn[nH]c4)cc3c(=O)[nH]1)CO2 (stereo not given)	0.2	46.9	-10.0	-2.1
CCN1CCN(C(=O)C(c2ccccc2)c2ccccc2)CC1	0.0	-4.4	2.0	-1.8
Cc1ccc(N2C(=O)C3N=NN(CC(=O)Nc4ccc(Cl)cc4Cl)C3C2=O)cc1 (stereo not given)	-0.1	4.8	16.9	2.8
